Where “and” joins values, the source holds several entries; their conditions need not be identical. Equal values may be shown once. Compounds without any hit were thinned out: in the full panel of roughly 83,000, 20% have a hit.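 Plates (96-well) were seeded with cells, treated with compound at one concentration, and incubated for 48 hours before percent growth was determined.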 Values without a mark were called inactive. Calls of active or inactive are those of the source. How the source made its calls: active means growth percent below 10; inactive means the rest.

Data on 40 compounds can be found in PubChem BioAssay (NCI).

The subject of the experiment is HL-60(TB) leukemia. Put plainly: NCI-60 one-dose screen, 48 h (100 = growth as untreated, 0 = no growth, -100 = all killed). Particulars: 10 µM unless noted.
Turning to `Clc1cccc(Cl)c1/C=C/c1cc(/C=C/c2ccc(Br)cc2)c2ccccc2n1`, the growth is 101%.
The result for `O=C(Nc1nc2ccc([N+](=O)[O-])cc2s1)Nc1ccccc1I` reads -1.54% (active); that for `COc1cc(C2CC(c3ccc(Cl)cc3)=Nc3c(N)nc(N)nc3N2)ccc1Oc1nc(Nc2ccc(F)cc2)nc(N(C)C)n1` (stereo not given), 16.3%.
The result for `Cc1ccccc1NC(=O)c1cccc(NC(=O)CCl)c1` reads 19%; that for `COc1cc(C2C(C(=O)OCc3ccccc3)=C(C)Nc3nc4ccccc4n32)cc(OC)c1OC` (stereo not given), 16.1%; that for `CCCCCCCCOc1cccc(S(=O)(=O)Nc2ccc(C)cc2C(=O)O)c1`, 101%.
With `Cc1ccc2c(c1)nc(-c1ccccc1)n2CC(=O)N=Nc1c(O)[nH]c2ccc(Cl)cc12`, the growth was 46.2%.
The result for `NC1(c2ccc(-c3ccc4ncnc(NCc5ccccc5)c4c3)cn2)COC1` reads 113% and 106%.
Turning to `COc1ccc(/C=C/C(=O)c2ccc(N3CCN(C)CC3)cc2)c(C(F)(F)F)c1`, the growth is -24.7% (active).
The result for `CC1(C)CC[C@]2(C(=O)O)CC[C@]3(C)C(=CCC4[C@@]5(C)C[C@@H](O)[C@@H]6OC(c7ccccc7F)OC[C@@]6(C)C5CC[C@]43C)C2C1` (stereo not given in full) reads 2.91% (active).
In the case of `CN1CCN(CCS(=O)(=O)Nc2cc(-c3ccc4ncnc(Nc5ccc(F)c(Cl)c5)c4c3)cnc2Cl)CC1`, the growth is 19.2%.
As to `O=C(CSc1nnc(-c2c[nH]c3ccccc23)n1-c1ccccc1)Nc1ccc(C(=O)/C=C/c2ccc(Cl)cc2)cc1`, the growth was 66.8%.
The result for `COCOc1cc2c(=O)c(C)c(C(=O)N[C@@H](Cc3ccccc3)C(O)C(=O)NCc3ccccc3)oc2cc1OC` (stereo not given in full) reads 99.2%.
`O=C1NC(=NC23CC4CC(CC(C4)C2)C3)N/C1=C\c1ccc2ncsc2c1`: the growth was -16.1% (active).
As to `C#CCOc1cc(N(CC)CC)ccc1C(C(=O)NC(C)(C)C)N(C(=O)C1CCc2cc(F)ccc2O1)c1ccc(F)cc1F` (stereo not given), the growth is 6.7% (active).
As for `O=C(CSc1nnc(-c2c[nH]c3ccccc23)n1-c1ccccc1)Nc1ccc(C(=O)/C=C/c2cccc([N+](=O)[O-])c2)cc1`, the growth was 86.8%.
`Cc1nc(Nc2ccccn2)sc1C(=O)CC(SCC(=O)Nc1ccc(Cl)cc1)c1ccccc1F` (stereo not given): the growth is 14%.
On to `Cc1c(C(=O)NNC(=O)c2ccc(Cl)cc2)nnn1-c1ccc(Cl)cc1`, for which the growth was 100%.
The result for `CN1CCN(c2ccc(C(=O)/C=C/c3ccc(OC(F)F)cc3)cc2)CC1` reads -26.7% (active).
Take `CC(C)c1ccc2c(N)c(C(=O)Nc3ccc(C(F)(F)F)cn3)sc2n1`: the growth was 46.8%.
The result for `COc1cc2nc(SCc3ccccc3)n(-c3ccc(Cl)cc3)c(=O)c2cc1OC` reads 34.8%; that for `CN1CCN(Cc2ccc(C(=O)Nc3cccc(Nc4ccc5cc(O)ccc5n4)c3)cc2C(F)(F)F)CC1`, -70.2% (active); that for `CC(C)C(C(=O)O)n1c(O)c(/C=C2/C=c3cc4c(cc3=NC2=O)OCO4)sc1=S` (stereo not given), 105%.
The result for `Cn1cc(-c2cc(N)n3nc(-c4c[nH]c5ccccc45)cc3n2)c2cc(Cl)ccc21` reads -16.2% (active); that for `Cc1cnc2ccc(Oc3ccccc3-c3ccccc3)nn12`, 107%.
The result for `CCOC(=O)C1=C(N)N(c2ccccc2)C2=C(C(=O)CC(C)(C)C2)C1c1ccc(Cl)cc1` (stereo not given) reads 6.03% (active); that for `O=C(Cc1ccc2c(c1)CN(C1CCC(=O)NC1=O)C2=O)NCCc1ccccc1` (stereo not given), -19.2% (active); that for `Cn1cc(-c2cc(N)n3nc(-c4cn(C)c5ncccc45)cc3n2)c2cccnc21`, 39.2%.
`O=C(Nc1cccc(C(F)(F)F)c1)c1cncc(C#Cc2cnc3ccc(N4CCOCC4)nn23)c1`: the growth is -33% (active).
On to `COc1ccc(OC)c(Cn2cc(C#N)c(N)c2C(=O)c2ccc(Br)cc2)c1`, for which the growth is 20.7%.
The result for `CN1CCCN(Cc2ccc(C(=O)Nc3cccc(Nc4ccc5cc(O)ccc5n4)c3)cc2C(F)(F)F)CC1` reads 73.7%.
Take `N/C(=N\c1nc2ccccc2s1)NC(=O)Nc1ccccc1F`: the growth was -5.29% (active).
As to `O=C(Nc1ccc(OCc2ccc(Cl)cc2)cc1)Nc1ccc(Cl)c(C(F)(F)F)c1`, the growth is 0.65% (active).
Take `CN(C)c1nc(NCCNS(=O)(=O)c2ccc(C3=Nc4c(N)nc(N)nc4NC(c4ccccc4)C3)cc2)nc(Nc2ccc(F)cc2)n1` (stereo not given): the growth is -6.76% (active).
The result for `Nc1cc2ccccc2c(=O)n1NC(=O)c1ccc(Br)cc1` reads 99.4%.
The result for `O=C(NO)c1ccc(CNc2nc(-c3ccccc3)c3ccccc3n2)cc1` reads -4.14% (active); that for `O=c1oc2ccc(-c3ccc(F)cc3F)cc2c(=O)n1-c1ccc(F)cc1`, -40.6% (active); that for `CNCc1cccc2c1OCCCCCC[C@@](C)(O)CC1(CC1)S(=O)(=O)c1ccc(cc1)-c1cnc(N)c(n1)C(=O)N2`, -61.1% (active).
Turning to `COc1cc(/C=C/C(=O)c2cnn(-c3cc(=O)[nH]c4ccccc34)c2C)cc(OC)c1OC`, the growth was 0.36% (active).
For the compound `CN(C)CCNC(=O)OCCCCOc1cc(O)c2c(=O)cc(-c3ccccc3)oc2c1`, the growth is -61.6% (active).
